Assay results reported in ChEMBL document CHEMBL5724796, “Tm Shift (DSF) assay results for EUbOPEN Chemogenomics Library” (2024).

Legend:
Conditions in all cases: Compound concentration 20.0 uM
[1] = molecular target: Tyrosine-protein kinase ABL1 (Homo sapiens) (UniProt P00519)
[2] = molecular target: Bromodomain-containing protein 4 (Homo sapiens) (UniProt O60885)
[3] = molecular target: Cyclin-dependent kinase 2 (Homo sapiens) (UniProt P24941)
[4] = molecular target: Casein kinase I isoform delta (Homo sapiens) (UniProt P48730)
[5] = molecular target: Glycogen synthase kinase-3 beta (Homo sapiens) (UniProt P49841)
[6] = molecular target: Mitogen-activated protein kinase 1 (Homo sapiens) (UniProt P28482)
[7] = molecular target: T1, Aurora kinase A (Homo sapiens) (UniProt O14965)
T1 sequence (whole entry): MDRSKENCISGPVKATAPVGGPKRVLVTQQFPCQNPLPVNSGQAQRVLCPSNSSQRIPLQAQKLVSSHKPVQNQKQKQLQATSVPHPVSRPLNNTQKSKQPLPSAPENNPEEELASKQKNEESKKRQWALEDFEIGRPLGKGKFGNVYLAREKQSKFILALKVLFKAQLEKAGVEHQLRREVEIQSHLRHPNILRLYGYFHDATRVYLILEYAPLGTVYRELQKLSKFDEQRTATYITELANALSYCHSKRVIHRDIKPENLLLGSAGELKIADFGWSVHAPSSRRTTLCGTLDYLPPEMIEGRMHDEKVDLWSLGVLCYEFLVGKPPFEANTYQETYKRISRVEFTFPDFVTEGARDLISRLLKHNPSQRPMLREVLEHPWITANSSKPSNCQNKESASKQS

[8] = molecular target: T2, Transcription intermediary factor 1-alpha (Homo sapiens) (UniProt O15164)
T2 sequence (whole entry): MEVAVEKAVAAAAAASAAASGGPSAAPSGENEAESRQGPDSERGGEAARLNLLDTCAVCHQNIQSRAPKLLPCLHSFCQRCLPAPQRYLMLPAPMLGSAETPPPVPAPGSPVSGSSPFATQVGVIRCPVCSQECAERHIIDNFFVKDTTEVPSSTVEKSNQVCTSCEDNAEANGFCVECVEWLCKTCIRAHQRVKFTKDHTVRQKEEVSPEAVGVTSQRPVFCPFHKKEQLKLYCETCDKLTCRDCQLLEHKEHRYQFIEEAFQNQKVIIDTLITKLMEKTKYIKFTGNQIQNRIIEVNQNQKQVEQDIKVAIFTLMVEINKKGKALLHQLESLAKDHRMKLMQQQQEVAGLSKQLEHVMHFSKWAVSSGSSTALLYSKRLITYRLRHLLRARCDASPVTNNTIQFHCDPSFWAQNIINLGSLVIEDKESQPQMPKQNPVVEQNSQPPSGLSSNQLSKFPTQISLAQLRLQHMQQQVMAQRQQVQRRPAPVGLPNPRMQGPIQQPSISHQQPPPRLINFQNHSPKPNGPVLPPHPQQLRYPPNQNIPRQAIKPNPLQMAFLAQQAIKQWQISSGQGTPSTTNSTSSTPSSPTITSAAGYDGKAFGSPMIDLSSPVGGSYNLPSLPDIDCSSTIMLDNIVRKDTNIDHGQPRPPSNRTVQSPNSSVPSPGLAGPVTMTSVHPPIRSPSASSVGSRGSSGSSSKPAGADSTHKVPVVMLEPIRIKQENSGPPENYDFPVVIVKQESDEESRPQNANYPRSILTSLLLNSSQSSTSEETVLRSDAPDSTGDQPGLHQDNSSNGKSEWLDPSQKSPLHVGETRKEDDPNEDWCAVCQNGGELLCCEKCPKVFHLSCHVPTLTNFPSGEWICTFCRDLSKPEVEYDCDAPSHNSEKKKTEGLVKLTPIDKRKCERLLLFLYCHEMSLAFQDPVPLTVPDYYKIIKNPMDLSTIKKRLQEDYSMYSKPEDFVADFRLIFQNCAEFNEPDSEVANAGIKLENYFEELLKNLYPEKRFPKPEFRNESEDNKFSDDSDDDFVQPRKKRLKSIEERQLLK

Tyrosine-protein kinase ABL1 (Homo sapiens), sequence (P00519 whole entry): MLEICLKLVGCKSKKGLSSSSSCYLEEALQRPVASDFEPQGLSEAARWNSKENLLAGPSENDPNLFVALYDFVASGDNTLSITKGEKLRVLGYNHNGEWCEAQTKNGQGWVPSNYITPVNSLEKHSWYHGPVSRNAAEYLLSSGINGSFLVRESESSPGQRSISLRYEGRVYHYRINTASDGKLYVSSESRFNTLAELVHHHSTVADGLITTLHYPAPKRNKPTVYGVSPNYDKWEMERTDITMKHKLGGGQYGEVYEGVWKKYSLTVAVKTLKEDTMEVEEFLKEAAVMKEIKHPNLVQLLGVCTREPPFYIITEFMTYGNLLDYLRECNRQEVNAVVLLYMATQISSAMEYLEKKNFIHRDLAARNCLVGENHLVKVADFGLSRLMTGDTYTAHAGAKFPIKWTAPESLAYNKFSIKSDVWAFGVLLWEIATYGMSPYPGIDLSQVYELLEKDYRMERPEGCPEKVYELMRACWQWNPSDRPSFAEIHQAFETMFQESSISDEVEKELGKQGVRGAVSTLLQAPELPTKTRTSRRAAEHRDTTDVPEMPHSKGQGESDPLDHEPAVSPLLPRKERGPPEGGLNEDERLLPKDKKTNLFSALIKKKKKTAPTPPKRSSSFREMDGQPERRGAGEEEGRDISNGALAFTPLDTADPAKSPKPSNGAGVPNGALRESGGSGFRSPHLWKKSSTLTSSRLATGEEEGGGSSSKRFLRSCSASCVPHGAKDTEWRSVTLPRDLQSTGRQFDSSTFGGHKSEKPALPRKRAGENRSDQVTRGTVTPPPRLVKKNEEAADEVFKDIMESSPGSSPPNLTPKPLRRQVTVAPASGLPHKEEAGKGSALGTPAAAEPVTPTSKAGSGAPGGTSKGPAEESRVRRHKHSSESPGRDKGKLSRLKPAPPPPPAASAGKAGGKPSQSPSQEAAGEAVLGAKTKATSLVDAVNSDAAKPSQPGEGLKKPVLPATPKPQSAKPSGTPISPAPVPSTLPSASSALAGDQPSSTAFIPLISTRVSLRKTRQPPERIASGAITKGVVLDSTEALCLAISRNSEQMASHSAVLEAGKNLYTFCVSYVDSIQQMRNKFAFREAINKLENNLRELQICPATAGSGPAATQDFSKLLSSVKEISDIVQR
Casein kinase I isoform delta (Homo sapiens), sequence (P48730 whole entry, looked up, canonical isoform): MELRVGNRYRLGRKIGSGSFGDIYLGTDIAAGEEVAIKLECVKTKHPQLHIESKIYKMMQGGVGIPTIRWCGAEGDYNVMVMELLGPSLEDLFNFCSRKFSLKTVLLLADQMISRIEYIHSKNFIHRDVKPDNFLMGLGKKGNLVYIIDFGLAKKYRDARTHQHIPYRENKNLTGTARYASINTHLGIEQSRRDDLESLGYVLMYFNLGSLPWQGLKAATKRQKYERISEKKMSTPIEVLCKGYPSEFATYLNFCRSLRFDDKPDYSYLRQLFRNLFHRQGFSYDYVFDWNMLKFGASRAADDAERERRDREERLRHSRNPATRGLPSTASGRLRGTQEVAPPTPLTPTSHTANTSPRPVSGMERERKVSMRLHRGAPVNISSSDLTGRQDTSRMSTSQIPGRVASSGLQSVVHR
Mitogen-activated protein kinase 1 (Homo sapiens), sequence (P28482 whole entry): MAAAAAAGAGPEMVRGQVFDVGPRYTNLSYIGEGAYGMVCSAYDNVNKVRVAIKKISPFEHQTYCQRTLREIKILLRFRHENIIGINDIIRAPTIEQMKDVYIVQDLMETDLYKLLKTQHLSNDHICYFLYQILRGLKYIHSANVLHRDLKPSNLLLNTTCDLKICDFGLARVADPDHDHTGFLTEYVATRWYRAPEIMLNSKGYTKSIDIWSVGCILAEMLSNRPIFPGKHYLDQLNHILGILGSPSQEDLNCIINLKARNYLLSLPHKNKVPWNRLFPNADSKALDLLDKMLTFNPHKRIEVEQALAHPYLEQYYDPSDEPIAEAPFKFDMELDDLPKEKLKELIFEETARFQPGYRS
Glycogen synthase kinase-3 beta (Homo sapiens), sequence (P49841 whole entry, looked up): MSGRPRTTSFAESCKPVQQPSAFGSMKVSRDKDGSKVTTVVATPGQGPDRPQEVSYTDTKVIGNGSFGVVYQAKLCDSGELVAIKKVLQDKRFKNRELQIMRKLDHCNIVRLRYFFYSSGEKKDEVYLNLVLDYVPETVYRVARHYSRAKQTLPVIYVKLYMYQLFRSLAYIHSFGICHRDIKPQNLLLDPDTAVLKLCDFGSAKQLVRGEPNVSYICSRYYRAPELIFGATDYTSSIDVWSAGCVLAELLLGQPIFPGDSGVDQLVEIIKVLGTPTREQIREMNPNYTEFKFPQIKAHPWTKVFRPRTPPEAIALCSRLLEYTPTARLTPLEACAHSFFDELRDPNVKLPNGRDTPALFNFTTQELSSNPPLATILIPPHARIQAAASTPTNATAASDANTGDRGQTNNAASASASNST

| SMILES | ΔTm [1] | ΔTm [2] | ΔTm [3] | ΔTm [4] | ΔTm [5] | ΔTm [6] | ΔTm [7] | ΔTm [8] |
| --- | --- | --- | --- | --- | --- | --- | --- | --- |
| Cc1cc(OCCCNCCC(N)=O)ccc1Cc1c(O[C@@H]2O[C@H](CO)[C@@H](O)[C@H](O)[C@H]2O)n[nH]c1C(C)C | 0.54 °C | -1.5 °C | 0.03 °C | -0.12 °C | -0.7 °C | 0.24 °C | -2.37 °C | -0.75 °C |
| O=C(NCC1(c2nc(-c3ccccc3)cs2)CCOCC1)c1cccc(-c2noc(C(F)(F)F)n2)c1 | 0 °C | -2.25 °C | 0.39 °C | 0.15 °C | -0.34 °C | -4.88 °C | -0.64 °C | -1.09 °C |
| Nc1ccc(-c2cccs2)cc1NC(=O)c1ccc2nc(N3CCNCC3)ccc2c1 | 3.35 °C | -2.49 °C | 1.41 °C | 0.14 °C | 0.38 °C | -0.25 °C | -0.39 °C | -0.74 °C |
| Cc1cc(-c2ccccc2)cc(C(=O)NNS(=O)(=O)c2ccccc2)c1F | 0.58 °C | -6.22 °C | -3.62 °C | 0.42 °C | -3.1 °C | 0 °C | -4.21 °C | -1.85 °C |
| CC(C)NC(=O)c1ccc(OC(F)F)c(OCC2CC2)c1 | 0.64 °C | -3.14 °C | 0.29 °C | -0.07 °C | -0.46 °C | 0.24 °C | -2.33 °C | 1.71 °C |
| COCc1nc(C(F)(F)F)[nH]c1-c1cc(C(=O)N2CC(c3ccc(C#N)cc3)C2)c(C)cc1C | 0.13 °C | -3.21 °C | -0.08 °C | -0.27 °C | -1.21 °C | 0.07 °C | -2.54 °C | -1.79 °C |
| CC(=O)C(=Cc1cc(O)c(O)c([N+](=O)[O-])c1)C(C)=O | 0.06 °C | 0.74 °C | 0.04 °C | -0.82 °C | -0.72 °C | 0.27 °C | 0.07 °C | 0.21 °C |
| N#Cc1cc(F)cc(Oc2ccc3c(c2C(F)F)[C@@H](O)C(F)(F)S3(=O)=O)c1 | 0.45 °C | -2.84 °C | -0.03 °C | -0.34 °C | 0.02 °C | 0.16 °C | -2.42 °C | -0.94 °C |
| O=C(NCCCn1ccnc1)c1cc2nc(-c3ccccc3)cc(-c3ccccc3)n2n1 | 0.26 °C | -2.23 °C | -0.13 °C | 0.15 °C | -0.59 °C | -2.4 °C | -0.86 °C | -0.04 °C |
| Cc1cc(/N=N/c2ccc3c(c2)CCC(=O)N3)c(N)cc1O | 2.28 °C | -0.4 °C | -0.28 °C | 0.68 °C | -0.3 °C | 0.09 °C | -0.6 °C | -0.66 °C |
| CCOCC1(COCC)CCC(c2n[nH]cc2CN(C)CCNC)CC1 | 0.58 °C | -1.39 °C | -0.06 °C | 0.56 °C | -1.08 °C | 0.33 °C | -0.08 °C | -1.29 °C |
| CC(C)c1c(-c2cnn(C(C)(C)C)c2)[nH]c2c(C#N)cnn2c1=O | 0.32 °C | -1.11 °C | 0.15 °C | -0.24 °C | 0.53 °C | 0.3 °C | -0.18 °C | 0.36 °C |
| Cc1cc(C(=O)CN2CCC(O)CC2)c(C)n1-c1ccc(C#N)cc1 | 0.11 °C | -2.81 °C | -0.05 °C | -0.34 °C | -0.73 °C | 0.01 °C | -2.48 °C | -1.8 °C |
| CC#C[C@]1(O)CC[C@H]2[C@@H]3CCC4=CC(=O)CCC4=C3[C@@H](c3ccc(N(C)C)cc3)C[C@@]21C | 0.11 °C | -2.39 °C | -0.02 °C | 0.02 °C | -1.3 °C | -0.7 °C | -1.55 °C | -0.92 °C |
| Cn1cc(NC(=O)c2cc(F)cc(F)c2)c(C(=O)NC2CCNCC2)n1 | 0.23 °C | -2.12 °C | -0.02 °C | 1.02 °C | -0.14 °C | -0.35 °C | -0.65 °C | -0.68 °C |
| COc1ccc2c(c1)OC(C)(C)C(c1ccccc1)C2c1ccc(OCCN2CCCC2)cc1 (stereo unspecified) | -0.02 °C | -3.83 °C | -2.04 °C | -0.1 °C | 0 °C | -2.68 °C | 0.51 °C | -3.44 °C |
| O=c1[nH][nH]c(=O)c2cc(OCc3ccccc3F)ccc12 | 3.37 °C | -1.6 °C | 0.72 °C | -6.69 °C | 1.24 °C | -14.6 °C | -0.33 °C | 0 °C |
| Cc1[nH]c2c(N3CCO[C@H](CO)C3)c(C#N)c(C(F)(F)F)nc2c1Cl | 0.59 °C | -1.62 °C | 1.92 °C | 0.2 °C | 1.93 °C | 1.85 °C | -1.95 °C | -1.25 °C |
| CC(C)(C)NS(=O)(=O)c1ccc(NC(=O)[C@H](Cc2ccccc2)NC(=O)c2ccc(F)cc2)cc1 | 2.48 °C | -1.97 °C | 0.06 °C | 0.21 °C | 2.59 °C | -3.67 °C | -0.32 °C | -0.1 °C |
| N=C(N)N/N=C/c1cccc(Cl)c1Cl | 0.36 °C | -1.26 °C | -0.05 °C | 0.55 °C | -0.98 °C | 0.2 °C | -0.81 °C | -0.47 °C |
| N=C(N)SCc1ccc(CN2C(=O)C(=O)c3cc(C(F)(F)F)ccc32)cc1 | -0.91 °C | -2.92 °C | 0.03 °C | 0.19 °C | -0.71 °C | 0.42 °C | -1.8 °C | 0 °C |
| CN(C)CCCCC(=O)Nc1ccc(NC(=S)NC(=O)c2ccc(C(C)(C)C)cc2)cc1 | 0.43 °C | -4.74 °C | 0.19 °C | 0.69 °C | 1.54 °C | 0.13 °C | -2.09 °C | -0.79 °C |
